In PubChem BioAssay (NCI):
The panel holds about 83,000 compounds, 20% with a hit somewhere; the sample as a whole holds those more often.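 Single-concentration screen, 48 h exposure, 96-well plates. Endpoint: percent growth. Below 10 = active.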 Active and inactive are the calls of the source.

Tests used:
Experiment in all cases: NCI-60 one-dose screen, 48 h (100 = growth as untreated, 0 = no growth, -100 = all killed)
HCT-15 colon = details: 10 µM unless noted
HT29 colon = details: 10 µM unless noted
SNB-75 CNS = details: 10 µM unless noted
SNB-19 CNS = details: 10 µM unless noted
U251 CNS = details: 10 µM unless noted
PC-3 prostate = details: 10 µM unless noted
SK-MEL-5 melanoma = details: 10 µM unless noted
UACC-62 melanoma = details: 10 µM unless noted
LOX IMVI melanoma = details: 10 µM
SK-MEL-28 melanoma = details: 10 µM unless noted
SK-MEL-2 melanoma = details: 10 µM unless noted
EKVX NSCLC = details: 10 µM unless noted
SN12C renal = details: 10 µM unless noted
UO-31 renal = details: 10 µM unless noted
TK-10 renal = details: 10 µM unless noted
ACHN renal = details: 10 µM unless noted
CAKI-1 renal = details: 10 µM unless noted
A498 renal = details: 10 µM unless noted
CCRF-CEM leukemia = details: 10 µM unless noted
MOLT-4 leukemia = details: 10 µM unless noted

Measured: growth

Cc1ccc(S(=O)(=O)c2nc(S(=O)(=O)c3ccc(C)cc3)c(N3CCN(C)CC3)s2)cc1
inactive: HCT-15 colon 24.6% | HT29 colon 56% | SNB-75 CNS 91.3% | SNB-19 CNS 85.7% | U251 CNS 52.9% | PC-3 prostate 78.8% | SK-MEL-5 melanoma 63.2% | UACC-62 melanoma 48% | LOX IMVI melanoma 30.4% | SK-MEL-28 melanoma 68.8% | SK-MEL-2 melanoma 49.4% | EKVX NSCLC 63.4% | SN12C renal 46.3% | UO-31 renal 69.5% | TK-10 renal 125% | ACHN renal 71.6% | CAKI-1 renal 60.9% | A498 renal 83.5% | CCRF-CEM leukemia 19.7% | MOLT-4 leukemia 30%

O=c1oc2ccccc2cc1-c1csc(N=Nc2c(O)[nH]c3ccc(Cl)cc23)n1
inactive: HCT-15 colon 98.8% | HT29 colon 107% | SNB-75 CNS 98.1% | SNB-19 CNS 89.7% | U251 CNS 101% | PC-3 prostate 108% | SK-MEL-5 melanoma 98.7% | UACC-62 melanoma 92% | LOX IMVI melanoma 100% | SK-MEL-28 melanoma 109% | SK-MEL-2 melanoma 112% | EKVX NSCLC 100% | SN12C renal 97.9% | UO-31 renal 97.7% | TK-10 renal 109% | ACHN renal 110% | CAKI-1 renal 106% | A498 renal 98.6% | CCRF-CEM leukemia 103% | MOLT-4 leukemia 109%

CCCCCCn1c(O)c(N=Nc2nc(-c3cc4ccccc4oc3=O)cs2)c2ccccc21
active: HT29 colon -39.7% | U251 CNS -57.5% | PC-3 prostate -2.73% | SK-MEL-5 melanoma -64.8% | UACC-62 melanoma -2.7% | LOX IMVI melanoma -63.9% | SK-MEL-28 melanoma -39.3% | EKVX NSCLC 1.67% | CCRF-CEM leukemia 5.68%
inactive: HCT-15 colon 36.7% | SNB-75 CNS 81.4% | SNB-19 CNS 40% | SK-MEL-2 melanoma 79.7% | SN12C renal 63.8% | UO-31 renal 75.1% | TK-10 renal 90.4% | ACHN renal 81.4% | CAKI-1 renal 58.9% | A498 renal 88% | MOLT-4 leukemia 23.4%

CC(C)C(C(=O)O)n1c(O)c(/C=C2/C=c3cc4c(cc3=NC2=O)OCO4)sc1=S (stereo not given)
inactive: HCT-15 colon 101% | HT29 colon 119% | SNB-75 CNS 101% | SNB-19 CNS 94.4% | U251 CNS 106% | PC-3 prostate 106% | SK-MEL-5 melanoma 103% | UACC-62 melanoma 89.2% | LOX IMVI melanoma 94% | SK-MEL-28 melanoma 110% | SK-MEL-2 melanoma 104% | EKVX NSCLC 99.3% | SN12C renal 96.6% | UO-31 renal 78.2% | TK-10 renal 89.8% | ACHN renal 111% | CAKI-1 renal 93% | A498 renal 102% | CCRF-CEM leukemia 106% | MOLT-4 leukemia 104%

COc1c(F)ccc(C(=O)Nc2ccc3nc(NC(=O)C4CCCN(S(=O)(=O)c5ccc(Br)s5)C4)sc3c2)c1F (stereo not given)
inactive: HCT-15 colon 63% | HT29 colon 75.5% | SNB-75 CNS 66.5% | SNB-19 CNS 90.1% | U251 CNS 68% | PC-3 prostate 56.1% | SK-MEL-5 melanoma 81.5% | UACC-62 melanoma 75.6% | LOX IMVI melanoma 79.3% | SK-MEL-28 melanoma 94.6% | SK-MEL-2 melanoma 81.8% | EKVX NSCLC 81.2% | SN12C renal 85.9% | UO-31 renal 77.6% | TK-10 renal 116% | ACHN renal 77.2% | CAKI-1 renal 82.6% | A498 renal 104% | CCRF-CEM leukemia 75% | MOLT-4 leukemia 48.5%

CCOC(=O)C1=C(N)N(c2ccccc2)C2=C(C(=O)CC(C)(C)C2)C1c1ccc([N+](=O)[O-])cc1 (stereo not given)
inactive: HCT-15 colon 86.4% | HT29 colon 99.4% | SNB-75 CNS 104% | SNB-19 CNS 94% | U251 CNS 101% | PC-3 prostate 68% | SK-MEL-5 melanoma 96.5% | UACC-62 melanoma 66.6% | LOX IMVI melanoma 85.5% | SK-MEL-28 melanoma 105% | SK-MEL-2 melanoma 97.2% | EKVX NSCLC 86.4% | SN12C renal 98.4% | UO-31 renal 95.7% | TK-10 renal 113% | ACHN renal 87.9% | CAKI-1 renal 68.4% | A498 renal 114% | CCRF-CEM leukemia 89.1% | MOLT-4 leukemia 78.3%

Nc1nc(-c2ccccc2)c(N=Nc2ccc(Cl)cc2[N+](=O)[O-])s1
inactive: HCT-15 colon 94.4% | HT29 colon 100% | SNB-75 CNS 80.1% | SNB-19 CNS 89.2% | U251 CNS 92.4% | PC-3 prostate 87.1% | SK-MEL-5 melanoma 98.8% | UACC-62 melanoma 77.3% | LOX IMVI melanoma 88.2% | SK-MEL-28 melanoma 107% | SK-MEL-2 melanoma 90.4% | EKVX NSCLC 76.8% | SN12C renal 96% | UO-31 renal 65.2% | TK-10 renal 169% | ACHN renal 101% | CAKI-1 renal 82.5% | A498 renal 92% | CCRF-CEM leukemia 101% | MOLT-4 leukemia 100%

O=c1oc2ccccc2cc1-c1csc(N2N=C(c3ccccc3)CC2c2ccc(N3CCOCC3)cc2)n1 (stereo not given)
inactive: HCT-15 colon 96.6% | HT29 colon 117% | SNB-75 CNS 101% | SNB-19 CNS 116% | U251 CNS 109% | PC-3 prostate 102% | SK-MEL-5 melanoma 105% | UACC-62 melanoma 92.2% | LOX IMVI melanoma 86.7% | SK-MEL-28 melanoma 109% | SK-MEL-2 melanoma 101% | EKVX NSCLC 96.1% | SN12C renal 107% | UO-31 renal 73.8% | TK-10 renal 159% | ACHN renal 99.2% | CAKI-1 renal 90.6% | A498 renal 153% | CCRF-CEM leukemia 96.6% | MOLT-4 leukemia 95.9%

Cn1cc(-c2nc(N)nnc2-c2c[nH]c3ccc(Br)cc23)c2cc(Br)cnc21
active: HCT-15 colon 3.67% | HT29 colon -31.5% | SNB-75 CNS -0.672% | U251 CNS 8.22% | PC-3 prostate 3.39% | SK-MEL-5 melanoma -63.5% | UACC-62 melanoma 8.26% | ACHN renal 6.39% | CAKI-1 renal -8.15% | A498 renal -14.3% | CCRF-CEM leukemia 0.493% | MOLT-4 leukemia -2.69%
inactive: SNB-19 CNS 33.9% | LOX IMVI melanoma 17.3% | SK-MEL-28 melanoma 27.1% | SK-MEL-2 melanoma 13.1% | EKVX NSCLC 30.4% | SN12C renal 11.3% | UO-31 renal 10.4% | TK-10 renal 47.4%

Cc1cccc(-c2nc(Nc3ccc(C)c(S(N)(=O)=O)c3)c3ccccc3n2)c1
inactive: HT29 colon 18% | SNB-75 CNS 91.5% | SNB-19 CNS 32.5% | U251 CNS 29.4% | PC-3 prostate 15.7% | SK-MEL-5 melanoma 29.5% | UACC-62 melanoma 43% | SK-MEL-28 melanoma 38.9% | SK-MEL-2 melanoma 52.2% | EKVX NSCLC 22.7% | SN12C renal 29.8% | UO-31 renal 25.2% | TK-10 renal 60.1% | ACHN renal 15.3% | CAKI-1 renal 24% | A498 renal 52.8% | CCRF-CEM leukemia 17.7% | MOLT-4 leukemia 16.8%
active: HCT-15 colon -19.4% | LOX IMVI melanoma -34.7%

CCCCCCCS(=O)(=O)N1CCCC(C(=O)Nc2nc3ccc(NC(=O)c4ccc(F)c(OC)c4F)cc3s2)C1 (stereo not given)
inactive: HCT-15 colon 59.6% | HT29 colon 60.2% | SNB-75 CNS 64.7% | SNB-19 CNS 31.9% | U251 CNS 38.6% | PC-3 prostate 40.3% | SK-MEL-5 melanoma 55% | UACC-62 melanoma 52.6% | LOX IMVI melanoma 34% | SK-MEL-28 melanoma 74.2% | SK-MEL-2 melanoma 58.9% | EKVX NSCLC 55.7% | SN12C renal 51.3% | UO-31 renal 67.9% | TK-10 renal 85.9% | ACHN renal 53% | CAKI-1 renal 59% | A498 renal 89.4% | CCRF-CEM leukemia 50.2% | MOLT-4 leukemia 59.7%

N/C(=N\c1nc2ccccc2s1)NC(=O)Nc1c(Cl)cccc1Cl
active: HT29 colon 8.87% | SK-MEL-2 melanoma 6%
inactive: HCT-15 colon 26.1% | SNB-75 CNS 27.7% | SNB-19 CNS 54.7% | U251 CNS 27.9% | PC-3 prostate 63.2% | SK-MEL-5 melanoma 22.4% | UACC-62 melanoma 23.6% | LOX IMVI melanoma 24.7% | SK-MEL-28 melanoma 50.6% | EKVX NSCLC 37.6% | SN12C renal 30.4% | UO-31 renal 47.6% | TK-10 renal 93.8% | ACHN renal 48.1% | CAKI-1 renal 32% | A498 renal 94.3% | CCRF-CEM leukemia 30% | MOLT-4 leukemia 30%

O=C(CN1C(=O)/C(=C/c2ccccc2Cl)SC1=S)N1CCOCC1
inactive: HCT-15 colon 45% | HT29 colon 96.4% | SNB-75 CNS 109% | SNB-19 CNS 92.4% | U251 CNS 93.4% | PC-3 prostate 102% | SK-MEL-5 melanoma 98.9% | UACC-62 melanoma 83.2% | LOX IMVI melanoma 48.2% | SK-MEL-28 melanoma 98.8% | SK-MEL-2 melanoma 103% | EKVX NSCLC 99.8% | SN12C renal 78.5% | UO-31 renal 66.5% | TK-10 renal 112% | ACHN renal 61.2% | CAKI-1 renal 90.9% | A498 renal 119% | CCRF-CEM leukemia 61.8% | MOLT-4 leukemia 85.9%

COC(=O)C[C@](O)(CCCC(C)(C)O)C(=O)O[C@H]1C(OC)=C[C@@]23CCCN2CCc2cc4c(cc2[C@@H]13)OCO4
inactive: UO-31 renal 30.6%
active: HCT-15 colon 0.83% | HT29 colon -48.3% | SNB-75 CNS -48.9% | SNB-19 CNS -26.8% | U251 CNS -23.4% | PC-3 prostate -15.1% | SK-MEL-5 melanoma -71.9% | UACC-62 melanoma -18.5% | LOX IMVI melanoma -82.4% | SK-MEL-28 melanoma -35.4% | SK-MEL-2 melanoma -40% | EKVX NSCLC -4.85% | SN12C renal -11.3% | TK-10 renal -12.6% | ACHN renal 2.95% | CAKI-1 renal 3.41% | A498 renal -18.6% | CCRF-CEM leukemia -5.84% | MOLT-4 leukemia -6.36%

COc1cc2nc(SCc3ccccc3)n(-c3ccc(Cl)cc3)c(=O)c2cc1OC
inactive: HCT-15 colon 33.6% | HT29 colon 45.4% | SK-MEL-5 melanoma 82.9% | UACC-62 melanoma 29.3% | SK-MEL-28 melanoma 21.6% | SK-MEL-2 melanoma 28.3% | CCRF-CEM leukemia 18.5% | MOLT-4 leukemia 43.1%
active: SNB-75 CNS -49.5% | SNB-19 CNS -30% | U251 CNS -73.1% | PC-3 prostate 1.2% | LOX IMVI melanoma -100% | EKVX NSCLC -13.1% | SN12C renal -11.3% | UO-31 renal -38.8% | TK-10 renal -38.8% | ACHN renal -66.4% | CAKI-1 renal -75.5% | A498 renal 7.03%
